Assay outcomes (PubChem)
HCV NS3h FP: HCV NS3 helicase inhibitors, primary screen, biochemical, fluorescence polarization, ChemBridge library; AID 687043, 2013; NS3h Cy5-dT15 DNA binding; 16,000 compounds, 1.6% hits; inhibition, % at 100 µM; Hepatitis C virus NS3 helicase;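 active means inhibition above the average over every tested compound plus 3 SD, cut at about 40% in these data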
Cy5 interf NS3h: Cy5 fluorescence quenchers or enhancers, artefact control for HCV NS3 helicase inhibitor project, biochemical, ChemBridge library, Cy5 readout | Cy5-dT15 DNA with NS3h, fluorescence interference; actives lie on both sides; signal over control mean, under 1 quenches | fluorescence interference ratio at 100 µM | 16,000 compounds, 6% hits | AID 720488, 2013;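 active means compound fluorescence over control fluorescence at most 0.8, a quencher, or at least a set upper limit, an enhancer; inactive means ratio between 0.8 and the set upper limit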
HCV NS3h conf: HCV NS3 helicase inhibitors, retest, confirmation, biochemical, fluorescence polarization, ChemBridge library. shares compounds with HCV NS3h FP. NS3h binding to Cy5-dT15 DNA. inhibition, % at 100 µM. 240 compounds, 20% hits. AID 720485, 2013;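 active means percent inhibition of 50% or more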
SSB FP counter: E. coli SSB-DNA binding inhibitors, counter-screen for HCV NS3 helicase inhibitor project, biochemical, fluorescence polarization, selected ChemBridge compounds; E. coli SSB binding Cy5-dT15; 240 compounds, 40% hits; inhibition, % at 100 µM; shares compounds with HCV NS3h FP;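 active means inhibition of at least 50%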;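 further: displacers lower Cy5 polarization so higher inhibition means more SSB displaced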
Target sequence (P0AGE0 whole entry, looked up): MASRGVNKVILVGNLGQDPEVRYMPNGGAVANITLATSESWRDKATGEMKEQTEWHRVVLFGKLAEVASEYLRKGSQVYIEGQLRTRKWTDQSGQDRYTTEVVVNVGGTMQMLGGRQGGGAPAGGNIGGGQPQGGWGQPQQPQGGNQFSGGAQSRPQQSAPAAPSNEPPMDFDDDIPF
Cy5 SSB fluor CB: Cy5 fluorescence interference with SSB-bound oligo, artefact control for HCV NS3 helicase inhibitor project, biochemical, E. coli SSB, selected ChemBridge compounds; shares compounds with HCV NS3h FP; Cy5-dT15/E. coli SSB fluorescence interference; actives lie on both sides; 240 compounds, 8% hits; AID 720487, 2013; fluorescence interference ratio at 100 µM;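 active means fluorescence interference ratio at or above 1.2, signal boosting, or at or below 0.8, signal quenching; inactive means ratio between 0.8 and 1.2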;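 further: ratio of compound well signal to mean negative control signal so 1 means no effect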
Cy5 fluor confirm: Cy5-DNA-NS3h complex fluorescence interference, confirmation, artefact control for HCV NS3 helicase inhibitor project, biochemical, ChemBridge library | fluorescence interference ratio at 100 µM, hits read low | shares compounds with HCV NS3h FP | 240 compounds, 44% hits | Cy5-dT15 DNA/NS3h fluorescence interference counterscreen;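 active means fluorescence interference ratio at or below 0.8 quencher or at or above a set limitenhancer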;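 further: ratio of compound fluorescence to mean of negative controls so 1 means no interference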
* hit, by the source's call; / = no result shown. Shown are actives, neighbours in structure and some others; about 6.8% of the full set was active somewhere.

SMILES | HCV NS3h FP | Cy5 interf NS3h | HCV NS3h conf | SSB FP counter | Cy5 SSB fluor CB | Cy5 fluor confirm
CCN(CC)CCN1C(=O)C(O)=C(C(=O)/C=C/c2ccccc2)C1c1ccc(Br)cc1 (stereo unspecified) | 8 | 1.1 | / | / | / | /
O=C(CC1SC(=O)NC1=O)Nc1ccc(C(=O)O)cc1 (stereo unspecified) | 18 | 1.1 | / | / | / | /
COc1cc(N)ccc1-n1c(C)ccc1C | 68* | 0.7* | 8 | 22 | 0.69* | 0.61*
COc1ccccc1/C=C1\SC(=S)N(c2ccc(F)cc2)C1=O | -1 | 1 | / | / | / | /
CC(C)c1ccc(CNc2cc(N3CCN(C(=O)c4ccccc4F)CC3)ccc2[N+](=O)[O-])cc1 | 11 | 1.1 | / | / | / | /
CC(=O)c1ccc(N2C(=O)c3ccccc3C2=O)cc1 | 8 | 1 | / | / | / | /
COC(=O)c1cccc(N2C(=O)C=CC2=O)c1 | 46* | 0.95 | 36 | -2 | 0.98 | 0.73*
O=C(Nc1ccc(F)cc1)c1ccc(-c2ccccc2)cc1 | 16 | 1.1 | / | / | / | /
